# Source: PubChem BioAssay
# CYP2C19 inh – human CYP2C19 inhibition; P33261; CYP2C19 Supersomes, luciferin-H EGE luminescence, 30 min; inhibition, % at 5 µM; 96,000 compounds, 21% hits; AID 778;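 active means CYP2C19 inhibition above a set limit at 5 µM in the primary screen, cut at about 50% in these data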;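 further: plate controls were negative control wells for no effect and 2.5 mM tranylcypromine positive control for full effect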
# Target sequence (P33261 whole entry, looked up): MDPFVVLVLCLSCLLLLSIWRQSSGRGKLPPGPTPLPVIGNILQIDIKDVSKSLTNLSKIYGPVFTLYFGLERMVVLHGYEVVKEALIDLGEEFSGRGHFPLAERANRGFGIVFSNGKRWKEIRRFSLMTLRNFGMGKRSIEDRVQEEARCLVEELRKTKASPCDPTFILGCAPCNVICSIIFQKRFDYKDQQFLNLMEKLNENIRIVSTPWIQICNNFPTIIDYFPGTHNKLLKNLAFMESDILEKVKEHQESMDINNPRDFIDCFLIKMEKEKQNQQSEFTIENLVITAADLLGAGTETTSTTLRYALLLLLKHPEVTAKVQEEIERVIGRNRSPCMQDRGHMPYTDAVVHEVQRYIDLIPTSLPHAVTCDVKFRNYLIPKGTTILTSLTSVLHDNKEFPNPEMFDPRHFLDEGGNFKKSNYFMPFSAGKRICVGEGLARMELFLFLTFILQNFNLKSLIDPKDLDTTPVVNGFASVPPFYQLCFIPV
# PLAP act – activates human placental alkaline phosphatase; activation fold at 20 µM; 96,000 compounds, 1.2% hits; purified PLAP enzyme, luminescent substrate read-out; hits give high values; AID 696; P05187; in the data active means activation fold above about 2
# CYP2C9 inh – inhibitors of human CYP2C9; P11712; inhibition, % at 5 µM; 96,000 compounds, 20% hits; CYP2C9 Supersomes, luciferin-H conversion, luminescence;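 active means blocking of liver enzyme CYP2C9 beyond about 50% at 5 µM, limit read from the data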
# CYP2C19 act – cytochrome P450 2C19 (human) activation; P33261; recombinant CYP2C19, luciferin-H EGE luminescence; hits give high values; 0 = fully inhibited enzyme, 1 = untreated enzyme; activation factor at 5 µM; 96,000 tested, under 10 active; AID 1025;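 active means activation factor of at least 2 at 5 µM in the primary screen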;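 further: 0 = wells with 2.5 mM tranylcypromine and 1 = vehicle-only wells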
# CYP2C9 activ – increases human cytochrome P450 2C9 activity; activation factor at 5 µM; P11712; recombinant CYP2C9, luciferin-H conversion, luminescence; hits give high values; factor 1 = untreated enzyme, 0 = blocked; AID 1024; 96,000 compounds, 1.4% hits;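 active means activation factor of 2 or more for CYP2C9 at a 5 µM dose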;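 further: 0 = sulfaphenazole-blocked wells and 1 = vehicle-only wells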
# The depositor's hits bear a star. Rows were chosen to be rich in hits. Some 31% of all compounds tested hit in one or more screens of this group.
SMILES,CYP2C19 inh,PLAP act,CYP2C9 inh,CYP2C19 act,CYP2C9 activ
COCCCNC(=O)Cn1cc2c(n1)CCC(C)C2 (stereo not given),-3,1.1,-23,1,1.2
Cc1c(C(=O)OCc2ccccc2)nnn1-c1nonc1N,99*,1,38,0,0.6
COc1ccc2c(c1)S/C(=C\C(=O)c1ccncc1)N2C,73*,1.2,62*,0.3,0.4
COCCNC(C(=O)Nc1cc(Cl)cc(Cl)c1)c1ccccc1 (stereo not given),54*,1.4,70*,0.5,0.3
CC(C)NC1CS(=O)(=O)CC1O (stereo not given),-5,0.8,-5,1,1.1
CCOC(=O)c1ccccc1NC(=O)c1cncc(Br)c1,14,1,-4,0.9,1
CC(C)Nc1nc(NC(C)(C)C)nc(Oc2ccc(=O)n(-c3ccccc3)n2)n1,6,1.3,11,0.9,0.9
CN(C)S(=O)(=O)Nc1ccc(C(=O)O)cc1,7,1,9,0.9,0.9
CCOC(=O)C1(C)NC(c2ccccc2F)C2C(=O)N(c3cccc(C(C)=O)c3)C(=O)C21 (stereo not given),11,1.1,16,0.9,0.8
COC(=O)c1sc(NC(C)=O)c(C(=O)OC)c1C,-3,0.9,2,1,1
CCCc1[nH]nc2c1C(c1ccc(O)cc1OCC)C(C#N)=C(N)O2 (stereo not given),76*,0.7,53*,0.2,0.5
CC(=O)c1cc(C)ccc1OC(=O)c1ccco1,2,0.9,-7,1,1.1
COc1ccc(S(=O)(=O)N2CCCC(C(=O)NCc3ccncc3)C2)cc1 (stereo not given),99*,1.4,99*,0,0
Cc1onc(-c2ccccc2)c1C(N)=O,-2,0.9,-10,1,1.1
CCOC(=O)c1c(-c2ccccc2)nc2cc(C)ccn12,28,1,12,0.7,0.9
CCn1c(=O)c2cc(C(=O)NCCN3CCOCC3)sc2c2ccccc21,21,1.6,-15,0.8,1.1
Cc1oc(C)c2c(=O)ccc3c(c12)OC(N)=C(C#N)C3c1ccccc1 (stereo not given),39,1.1,48,0.6,0.5
CCC(=O)Nc1ccc(C(=O)OCc2ccccc2Cl)cc1,57*,1,-63,0.4,1.6
O=C(NCc1cccs1)C1CCCN(S(=O)(=O)c2cnc[nH]2)C1 (stereo not given),84*,0.9,47,0.2,0.5
COc1cc(CCNC(=O)c2cnn3ccccc23)cc(OC)c1OC,40,0.9,17,0.6,0.8
CN(CCO)c1c2c(nc3cc(-c4cccc(F)c4)nn13)CCCC2,32,1.2,56*,0.7,0.4
Cc1ccc(NS(=O)(=O)c2cc(C(=O)NCc3ccccn3)ccc2Cl)cc1,73*,1.1,55*,0.3,0.5
CCOC(=O)c1sc(NC(=O)C(CC)Sc2nnc3c4ccccc4n(C(C)C)c3n2)nc1C (stereo not given),35,1.6,66*,0.6,0.3
CCOc1cc(Cl)c(S(=O)(=O)NCc2ccccn2)cc1Cl,23,1.6,-30,0.8,1.3
Cc1csc(CCc2nc(C)cs2)n1,16,0.9,9,0.8,0.9
SMILES,CYP2C19 inh,PLAP act,CYP2C9 inh,CYP2C19 act,CYP2C9 activ
CC1(C)C(=O)Nc2ccccc2N1C(=O)COc1ccc(S(=O)(=O)N2CCOCC2)cc1Cl,42,1.5,66*,0.6,0.3
CCOc1cccc(N2C(=O)CC(N(CCc3ccc(OC)c(OC)c3)C(=O)CC)C2=O)c1 (stereo not given),11,1.4,27,0.9,0.7
COCC(C)NC(=O)c1cc(-c2ccc(OC)c(OC)c2)on1 (stereo not given),5,0.9,-20,1,1.2
CC(=O)Nc1cc(C(F)(F)F)ccc1Oc1cccc(Br)c1,98*,1.1,58*,0,0.4
CC(=O)N1CCc2cc(S(=O)(=O)N3CCOCC3)ccc21,-1,0.9,-1,1,1
Cc1ccccc1NC(=O)c1sc(Cl)nc1-c1ccccc1,61*,1,44,0.4,0.6
Cc1ccccc1CNC(=O)c1ccc(CSCc2ccccc2)cc1,-1,0.9,6,1,0.9
Cn1c(=O)c2c(ncn2CC(O)CNc2ccc(Br)cc2)n(C)c1=O (stereo not given),75*,1.5,46,0.3,0.5
CC(=NCCc1ccccc1)C1=C(O)COC1=O,27,0.9,9,0.7,0.9
COc1ccccc1NC(=O)N1CCN(c2cc(-c3ccccc3)nc3ncnn23)CC1,33,1.3,20,0.7,0.8
CC(C)(C)c1ccc(-c2noc(CCC(=O)NCC3CCCO3)n2)cc1 (stereo not given),65*,1.7,48,0.4,0.5
O=C(c1ccco1)[C@@H]1[C@@H]2C(=O)N(c3ccccc3)C(=O)[C@@H]2C2c3ccccc3C=CN21 (stereo not given in full),-7,1.3,22,1.1,0.8
CCOC(=O)N1CCC2(CC1)C(C#N)=C(N)OC1=C2C(=O)CC(C)C1 (stereo not given),16,1,68*,0.8,0.3
Oc1ccccc1CNn1cnnc1,-12,0.9,-12,1.1,1.1
CCCn1nnnc1SCC(=O)c1ccc(NC(C)=O)cc1,29,1,8,0.7,0.9
N#Cc1nc(-c2ccc(OCc3ccccc3)cc2)oc1NCc1ccco1,30,0.9,32,0.7,0.7
COCCCNc1ncnc2nc[nH]c12,-6,1.2,-3,1.1,1
Cc1ccc(CNC(=O)CSCC(=O)O)cc1,-4,0.9,-8,1,1.1
Cc1cc(NC(=O)c2cc(S(=O)(=O)N3CCCCC3)ccc2C)n(-c2ccccn2)n1,32,1.4,64*,0.7,0.4
O=C(NC1CCCCC1)c1ccc(Cn2cc(Br)cn2)o1,62*,0.9,34,0.4,0.7
CCSc1nnc(NC(=O)COc2ccc3ccccc3c2)s1,60*,1,68*,0.4,0.3
CC12CN3CC(C)(CN(C1)C3c1ccc(Br)cc1)C2=O (stereo not given),32,1,4,0.7,1
COCCCNC(=O)C(=O)NCCCOC(C)C,41,0.9,-4,0.6,1
CC(C)c1ccc(NC(=S)NCc2cccs2)cc1,42,0.5,32,0.6,0.7
CN(CC(=O)Nn1cnnc1)S(=O)(=O)c1cc(Cl)ccc1Cl,81*,0.9,87*,0.2,0.1
Clc1ccccc1-c1nn2c(COc3ccccc3)nnc2s1,95*,1.2,82*,0.1,0.2
CCOc1cc2c3c(c1)C1(Nc4ccccc4S1)C(=O)N3C(C)(C)CC2C (stereo not given),88*,1.7,100*,0.1,0
COc1ccc(Cl)cc1NC(=O)CSc1nnc(-c2ccncc2)n1CC1CCCO1 (stereo not given),60*,1.4,49,0.4,0.5
